# Source: PubChem BioAssay (National Center for Advancing Translational Sciences (NCATS))
# EPAC1 agonist: EPAC1 (human) agonism. EPAC1 agonist qHTS, biochemical assay; response scale: 100% = response to 6.5 mM cAMP. Potency, µM (top dose mostly 154 µM), for inactives: at the highest dose activation, hits mostly activators. AID 720707. O95398. 360,000 compounds, 0.073% hits; also: nearly all actives have a fitted effect of over 60% in size
# Target sequence (O95398 whole entry, looked up): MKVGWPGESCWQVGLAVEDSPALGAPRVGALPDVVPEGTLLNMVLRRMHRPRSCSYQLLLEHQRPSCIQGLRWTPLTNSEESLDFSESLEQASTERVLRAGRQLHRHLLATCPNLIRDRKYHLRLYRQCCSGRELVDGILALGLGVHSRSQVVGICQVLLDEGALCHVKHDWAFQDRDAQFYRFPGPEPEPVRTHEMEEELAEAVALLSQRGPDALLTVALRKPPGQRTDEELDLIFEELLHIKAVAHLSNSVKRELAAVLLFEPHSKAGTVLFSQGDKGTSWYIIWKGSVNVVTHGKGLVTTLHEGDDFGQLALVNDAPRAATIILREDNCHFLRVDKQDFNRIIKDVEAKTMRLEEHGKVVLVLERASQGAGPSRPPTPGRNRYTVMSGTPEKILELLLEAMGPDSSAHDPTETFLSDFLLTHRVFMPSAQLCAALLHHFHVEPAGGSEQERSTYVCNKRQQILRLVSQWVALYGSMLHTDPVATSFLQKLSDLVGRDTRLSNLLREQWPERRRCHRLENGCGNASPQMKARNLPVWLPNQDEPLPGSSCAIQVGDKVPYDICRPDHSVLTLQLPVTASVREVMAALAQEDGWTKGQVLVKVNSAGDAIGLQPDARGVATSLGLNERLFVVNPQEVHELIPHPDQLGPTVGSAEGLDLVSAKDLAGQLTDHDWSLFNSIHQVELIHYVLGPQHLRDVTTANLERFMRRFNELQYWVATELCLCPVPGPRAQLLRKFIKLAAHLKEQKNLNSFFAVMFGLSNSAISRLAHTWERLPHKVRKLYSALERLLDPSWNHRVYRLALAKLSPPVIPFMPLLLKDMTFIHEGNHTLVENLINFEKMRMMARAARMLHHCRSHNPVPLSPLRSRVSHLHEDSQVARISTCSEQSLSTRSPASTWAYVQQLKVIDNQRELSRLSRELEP
#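 EPAC1 100 nM, Rap1B–BODIPY-GDP 250 nM, unlabeled GDP 50 uM; compound titration; 5 min RT; kinetic read ex480/em540 at 5-min intervals ×30 min; data normalized to 6.5 mM cAMP agonist control.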
# EPAC2 antagonist: antagonists of human EPAC2; AID 720708; Q8WZA2; EPAC2 GEF exchange of Rap1B-BODIPY-GDP, fluorescence; 360,000 compounds, 0.18% hits; Potency, µM (top dose mostly 114 µM), for the others: top-dose activity, negative = inhibition, most hits filed as inhibitors; also: % is scaled to controls: 0 for no effect and ±100 for the full control effect; nearly all actives have a fitted effect of over 45% in size
# EPAC1 antagonist: blocks human EPAC1 exchange factor | EPAC1 GEF assay, Rap1b-BODIPY-GDP exchange fluorescence | 360,000 compounds, 0.14% hits | Potency, µM (series often up to 115 µM), inactives show at the top dose activity change, negative = inhibition, hits mostly inhibitors | AID 720709;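 also: plate controls were vehicle for no effect and positive control for full effect; nearly all actives have a fitted effect of over 50% in size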
# USP1-UAF1 inh: inhibitors of human USP1/UAF1 deubiquitinase. Potency, µM (series often up to 57.1 µM), without a hit: at the highest dose activity change, negative = inhibition, hits mostly inhibitors. 390,000 compounds, 0.23% hits. O94782. recombinant USP1/UAF1, Ub-Rhodamine cleavage fluorescence. AID 743255; also: % is scaled to controls: 0 for no effect and ±100 for the full control effect; nearly all actives have a fitted effect of over 60% in size
#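 USP1/UAF1 complex at 1 nM was preincubated with compound for 15 min at room temperature, then Ub-Rho substrate (150nM final) was added. Fluorescence (480/540 nm) was read kinetically, 6 reads every 60 seconds.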
# VDR inhibitor: blocks the human vitamin D receptor; P11473; VDR-SRC2-3 peptide fluorescence polarization, 2 h; Potency, µM, for the others: max response, negative = inhibition, actives largely listed as inhibitors; 400,000 compounds, 0.93% hits; also: % is scaled to controls: 0 for no effect and ±100 for the full control effect
#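 VDR–SRC2-3 interaction, FP format. Cmpds 23 nl via pintool, brief spin, 2 h ambient incubation.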
# EPAC2 ag: EPAC2 (human) agonism; Q8WZA2; EPAC2 activation, biochemical qHTS; response scale: 100% = 6.5 mM cAMP response; Potency, µM (series often up to 154 µM), for inactives: at the highest dose activation, actives largely listed as activators; 360,000 compounds, 0.079% hits; AID 720711; also: nearly all actives have a fitted effect of over 50% in size
#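 EPAC2 (100 nM) mixed with Rap1B loaded with BODIPY-GDP (250 nM) plus 50 uM unlabeled GDP; compounds pinned in, 5 min RT, then read every 5 min for 30 min (ex 480, em 540 nm). Normalized to cAMP control.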
# Active calls of the source: *; i = inactive; u = inconclusive; x = no result shown. In the library only some 1.2% were active in any assay of this set; here they are far more common. Calls follow the shape of the dose curve; as a rule, active = well fitted curve in the direction sought with a large enough effect; inconclusive = small, poorly fitted or top-dose-only effect, or another doubt; inactive = no such curve, though single readings can be large; an effect the other way counts as inactive or inconclusive. Potency is read from the fitted curve at half-maximal effect.
SMILES,EPAC1 agonist,EPAC2 antagonist,EPAC1 antagonist,USP1-UAF1 inh,VDR inhibitor,EPAC2 ag
CC[C@H](C)[C@@H](NC(=O)O[C@@H]1C(=O)c2ccc(OC)cc2O[C@H]1c1cccc(C(F)(F)F)c1)C(=O)OC,x,x,x,x,-2%,x
O=C(NC1=C(Nc2ccc(Cl)cc2)C(=O)c2ccccc2C1=O)c1ccccc1,-23%,5%,5%,u,-9%,-8%
Cc1ccc(S(=O)(=O)c2nc(-c3ccco3)oc2SC(C)C)cc1,11%,56µM*,-11%,u,9%,13%
COc1cc(C=c2c3ccccc3n3c2cc(-c2ccccc2)[n+]3C)cc(OC)c1OC,14%,36%,5%,2.2µM*,-18%,u
Cc1ccc(N=C2C(=O)Nc3ccccc32)cc1,14%,12%,-10%,u,1%,11%
Nc1cccc(-n2nnnc2CN2CCOCC2)c1,-10%,9%,6%,-15%,45µM*,5%
Clc1ccc(Sc2cc(Cl)c(Cl)cc2Cl)cc1,x,x,x,x,5%,x
CC(C)OC(=O)c1cn(Cc2c(F)cccc2F)c2sc(-c3ccc(NC(=O)C(C)C)cc3)c(CN(C)Cc3ccccc3)c2c1=O,x,x,x,x,-3%,x
CCOC(=O)CC(=O)CSc1nc(-c2cccnc2)ccc1C#N,16%,6%,7%,32µM*,5%,24%
COc1ccc(/C=C2\C(=O)ON=C2c2ccccc2)cc1,7%,-4%,-28%,-23%,u,3%
O=C(NCc1ccco1)c1cccc2c1C(=O)c1ccc(N3CCC(Cc4ccccc4)CC3)cc1S2(=O)=O,2%,18%,27%,28µM*,-8%,-35%
CC(C)(C)C1CCc2onc(C(=O)Nc3sc4c(c3C(N)=O)CCCC4)c2C1 (stereo unspecified),x,x,x,-23%,79µM*,x
CC(C)(C)c1ccc(CN2N=Nc3ccccc3S2(=O)=O)cc1,0%,6%,4%,-20%,50µM*,16%
O=C1Nc2ccccc2C1=Nc1ccc(Br)cc1,-8%,3%,-25%,-9%,22µM*,6%
C[C@@H]1CC=C[C@@H]2[C@H]1C(=O)N(Cc1ccccc1)[C@H]2c1cccc(Br)c1,-2%,-6%,0%,-13%,-7%,2%
Oc1ccc(Cl)cc1CNc1cccc2cccnc12,-16%,56µM*,-16%,-27%,-6%,10%
CC(=O)OCC1=C(C(=O)O)N2C(=O)[C@@H](NC(=O)Cc3cccs3)[C@H]2SC1,-2%,9%,-17%,16%,u,7%
CCOC(=O)c1c(NC(=O)/C=C/C(=O)O)sc(C)c1-c1ccc(F)cc1,-5%,-17%,u,-10%,22µM*,6%
CC(=O)OCC1=C(C(=O)O)N2C(=O)C(NC(=O)COc3ccc(F)cc3)C2SC1 (stereo unspecified),7%,14%,u,-3%,7%,16%
Cc1ccc(C)n1-c1nc(=S)[nH][nH]1,12%,-5%,6%,3%,32µM*,-5%
C=CCOC(=O)C1(C(NC(=O)OC)c2ccccc2)C(=O)Cc2ccccc21 (stereo unspecified),x,x,x,x,-20%,x
